# A selection: hits, their analogues and other compounds. The true share with any hit is near 21%.
# ELG1 DNA repair: inhibitors of ELG1-dependent DNA repair in HEK293T cells. HEK293T ELG1-luciferase reporter, luminescence, 16 h; DNA damage induced by 5-fluorouridine. Potency, µM (titrated, usually from 46.1 µM), for the others: at the top dose activity change, negative = inhibition, most hits filed as inhibitors. 2.3% of 330,000 active. AID 504467; note: potency is the fitted concentration of half-maximal effect; nearly all actives have a fitted effect of over 55% in size
#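 Overnight (16 hr) co-exposure of 2,000 cells/well to 5-fluorouridine and compound at 37 °C preceded detection. Luciferase was quantified via ONE-Glo luminescence; loss of signal denotes inhibition.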
# VP16 counter: Gal4-VP16 reporter inhibition counter-screen | Drosophila S2 Gal4-VP16 UAS-luciferase, luminescence, 20 h | Potency, µM (highest dose often 53.6 µM), for the others: at the top dose activity, negative = inhibition, hits mostly inhibitors | 3.5% of 310,000 active;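 note: Gal4-VP16 expression switched on by copper sulfate through the metallothionein promoter; potency is the fitted concentration of half-maximal effect; nearly all actives have a fitted effect of over 50% in size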
# RORg inh: inhibitors of mouse ROR gamma transcriptional activity. 5.4% of 310,000 active. Drosophila S2 Gal4-RORgamma UAS-luciferase reporter, 20 h. Potency, µM (series often up to 53.6 µM), without a hit: at the top dose activity change, negative = inhibition, most hits filed as inhibitors. AID 2551; note: potency is the fitted concentration of half-maximal effect; nearly all actives have a fitted effect of over 60% in size
# Target sequence (P51450 whole entry, looked up, the tested form may be a part): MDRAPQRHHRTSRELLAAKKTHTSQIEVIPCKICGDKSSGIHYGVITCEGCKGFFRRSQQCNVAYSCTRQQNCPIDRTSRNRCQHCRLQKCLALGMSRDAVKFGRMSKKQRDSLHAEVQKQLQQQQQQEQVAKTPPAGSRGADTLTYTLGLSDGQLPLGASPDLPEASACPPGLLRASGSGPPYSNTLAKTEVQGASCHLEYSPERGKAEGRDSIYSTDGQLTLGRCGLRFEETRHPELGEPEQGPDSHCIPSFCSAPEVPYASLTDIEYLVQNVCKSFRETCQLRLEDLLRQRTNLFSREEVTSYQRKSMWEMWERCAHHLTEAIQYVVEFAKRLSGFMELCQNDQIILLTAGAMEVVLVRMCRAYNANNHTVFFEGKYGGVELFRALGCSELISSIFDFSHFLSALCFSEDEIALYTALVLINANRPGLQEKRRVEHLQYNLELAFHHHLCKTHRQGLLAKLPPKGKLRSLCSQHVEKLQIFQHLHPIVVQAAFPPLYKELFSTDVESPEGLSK
#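 Stably transfected Drosophila Schneider cells are the test system, with ROR gamma fused to Gal4 and luciferase under UAS control; luminescence is read after 20 hr of 700 uM copper sulfate induction at ambient temperature.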
# TDP1 cell noCPT: qHTS for Inhibitors of human tyrosyl-DNA phosphodiesterase 1 (TDP1): qHTS in cells in absence of CPT | DT40 Tdp1-/- hTDP1 cells, no CPT, ATP luminescence, 48 h | Potency, µM (doses to about 46.2 µM), for the others: top-dose activity change, negative = growth inhibition, usual class: inhibitors | 15% of 420,000 active | AID 686978, 2013; note: potency is the fitted concentration of half-maximal effect; nearly all actives have a fitted effect of over 55% in size
#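 Seeded 400 DT40-hTDP1 cells/well (vehicle DMSO, no 20 nM CPT); pinned compounds; ≥48 hr at 37 °C; CellTiter-Glo luminescence as viability measure.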
# IL1B secr inh: inhibitors of inflammasome signaling (IL-1 beta secretion) | THP-1 LPS/ATP IL-1B secretion, AlphaLISA, 16 h; stronger effect = lower value | activity change, % at 57.5 µM | 4.7% of 360,000 active; in the data active = activity change below about -50%; inconclusive = mostly about -30% to -49%
#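 Secreted IL-1B measured by AlphaLISA bead assay after 16 h compound exposure of THP-1 cells; compounds (final up to 57.5 uM) added 1 h before LPS (250 ng/mL) and ATP (1.25 mM) stimulation; lower signal means less secretion.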
# DT40 TDP1 CPT: DT40-hTDP1 cell growth loss with CPT. chicken DT40 Tdp1-/-;hTDP1 cells + 20 nM CPT, ATP luminescence, 48 h. Potency, µM (highest dose often 46.2 µM), without a hit: top-dose activity change, negative = growth inhibition, usual class: inhibitors. 12% of 420,000 active; note: potency is the fitted concentration of half-maximal effect; nearly all actives have a fitted effect of over 55% in size
#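 Cell growth measured by CellTiter-Glo luminescence after a minimum 48 h, 37 C compound exposure with 20 nM CPT in Tdp1-knockout DT40 cells stably expressing hTDP1, seeded 400/well; qHTS titration format.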
# Numbers without * were called inactive; u = inconclusive; x = no result shown; [ ] = dose if it differs, or a comment. Unless noted, calls come from the whole dose curve; as a rule, active = well fitted curve in the direction sought with a large enough effect; inconclusive = small, poorly fitted or top-dose-only effect, or another doubt; inactive = no such curve, though single readings can be large; an effect the other way counts as inactive or inconclusive. % is set by controls: 0 for no effect and ±100 for the full control effect.
SMILES,ELG1 DNA repair,VP16 counter,RORg inh,TDP1 cell noCPT,IL1B secr inh,DT40 TDP1 CPT
Cc1ccc(NC(=O)Nc2ccc(C(=O)N3CCOCC3)cc2)cc1,-1%,-26%,-2%,u,-10,-2%
Cc1ccc(C)c(NC(=O)CN(C)C(=O)c2ccccc2OCc2ccc(Cl)cc2)c1,u,x,x,u,-68*,23µM*
CCNC(=S)NNc1nnc(-c2ccccc2)c(-c2ccccc2)n1,u,u,13µM*,-23%,-4,-28%
Cc1cc(NC(=O)C(C)SCC(=O)N(C)Cc2c(F)cccc2Cl)no1 (stereo unspecified),-17%,x,x,u,9,u
CN1CCCC2(CCN(C(=O)c3cnccn3)CC2)C1,x,-10%,-2%,-1%,x,5%
CCS(=O)(=O)c1ncc(N(Cc2ccccc2)Cc2ccco2)c(C(=O)Nc2ccccc2C)n1,x,x,x,-23%,x,-18%
COCCN(C(=O)c1sc2ccccc2c1Cl)c1c(N)n(CC(C)C)c(=O)[nH]c1=O,4%,x,x,1%,-1,-2%
N#CC1C(=O)c2ccccc2C1c1ccccc1 (stereo unspecified),x,x,x,u,-104*,u
O=C(Nc1ccc(Cl)cn1)C1CCN(c2ncnc3c2nc2n3CCCCC2)CC1,2.1µM*,u,u,16µM*,-91*,u
Cc1cc(C(=O)NCCC2=CCCCC2)ccc1[N+](=O)[O-],u,8%,39%,0%,2,20%
O=C(C[n+]1cc(-c2ccc(F)cc2)n2c1CCC2)c1cccs1,u,17%,45%,-23%,0,-5%
CN1CCN(C(=O)/C(=C/c2cn(S(=O)(=O)N(C)C)c3ccccc23)NC(=O)c2ccccc2)CC1,-20%,6%,15%,1%,u,-1%
C(=N\Nc1nc2ccccc2s1)/c1ccco1,u,u,11µM*,u,u,-24%
O=C(O)CC/C(=N/Nc1ncc(C(F)(F)F)cc1Cl)C(=O)O,u,u,13µM*,3%,30,-5%
COc1cccc(-c2noc(COc3cccc(C)c3C)n2)c1,x,x,x,-14%,x,-2%
Cc1cc(NC(=O)c2ccc(S(=O)(=O)N3CCc4ccccc43)cc2)no1,u,u,11µM*,-10%,16,-13%
CCOC(=O)c1ccc(N=Nc2c(C)[nH]n(-c3ccccc3)c2=O)cc1,2%,-14%,23%,u,24,-2%
CCOc1ccc(NC(=S)N2CCC(c3ccc(C)cc3)C2)cc1 (stereo unspecified),-10%,u,u,13µM*,-10,u
COC(=O)CNC(=O)Cn1c(=O)n(Cc2ccc(F)cc2)c(=O)c2sccc21,u,5%,-8%,u,u,u
O=[N+]([O-])c1cc([N+](=O)[O-])c(Oc2ccc(Br)cc2Br)cc1NN1CCCCC1,0%,5%,-17%,u,22,u
CCOC(=O)OCC1OC(c2ccc(C(C)=O)cc2)C=CC1Oc1ccc(-c2ccccc2)cc1 (stereo unspecified),x,6%[10 µM],21%[10 µM],x,x,x
CCc1nc2ccc(C(=O)N3CCN(c4cccc(C(F)(F)F)c4)CC3)cc2nc1CC,0%,1%,30%,u,-18,u
COc1ccc(-c2cc3ccccc3n2CC(O)CNCCO)cc1 (stereo unspecified),3%,9%,33%,15µM*,-2,23µM*
O=C(COc1ccccc1-c1nc(-c2ccccc2)no1)Nc1cccc([N+](=O)[O-])c1,x,x,x,u,x,2.6µM*
Cc1sc2ncnc(SCC(=O)N(C(C)C)C(C)C)c2c1C,4%,4%,5%,-7%,13,20%
SMILES,ELG1 DNA repair,VP16 counter,RORg inh,TDP1 cell noCPT,IL1B secr inh,DT40 TDP1 CPT
CCc1cccc(NC(=O)Cn2c3[n+](c4ccc(C(F)(F)F)cc42)CCCCC3)c1,-21%,-1%,2%,16µM*,-68*,u
COc1ccc(NC(=O)C2c3ccccc3OCC(=O)N2Cc2ccc3c(c2)OCO3)cc1 (stereo unspecified),x,x,x,u,1,-15%
O=C1C2C3C=CC(C3)C2C(=O)N1c1cccc(-c2nc3ccccc3o2)c1 (stereo unspecified),10%,23%,20%,-4%,29,-5%
COC(=O)c1ccccc1C(=O)N(c1ccccc1)c1ccccc1,x,x,x,15µM*,12,6.5µM*
COc1cccc(S(=O)(=O)N2C[C@H](O)COC[C@H]3O[C@@H](CC(=O)N4CCN(C)CC4)CC[C@@H]32)c1,x,x,x,13%,0,0%
CCN(CCCNC(=O)C1CCN(S(=O)(=O)N2CCOCC2)CC1)c1cccc(C)c1,-21%,0%,1%,16µM*,-13,u
CCN(CC)C(=O)[C@H]1C[C@H](CC(=O)NCCCOC)C(=O)N2CCc3c([nH]c4cc(-c5ccco5)ccc34)[C@]12C,-25%,x,x,18µM*,27,15µM*
CCNC(=O)C1(C)CCCCN1Cc1ccc(C#N)cc1 (stereo unspecified),x,x,x,u,46,u
CC(/C=N/NC(=O)c1c(Br)cnn1C)=C\c1ccccc1,u,17%,16%,u,-52*,-20%
CN(C)c1nc(SCc2ccccc2Cl)nc2c1CCCC2,-1%,7%[0.365 µM],7.9µM*,-24%,44,-28%
Cc1ccc(Cl)cc1N1CCN(c2ncnc3onc(C)c23)CC1,x,x,x,5.8µM*,x,6.5µM*
COc1ccc(Cl)cc1-c1nc(SCC(=O)NCC2CCCO2)n[nH]1 (stereo unspecified),-1%,x,x,5%,5,-17%
C=CCn1c(SCC(=O)c2c(N)n(CCC)c(=O)n(C)c2=O)nc2sc(CC)cc2c1=O,u,-1%,11%,5.8µM*,0,6.5µM*
Cc1cc[n+](CC[n+]2ccc(C)cc2)cc1,3%,x,x,-9%,39,-2%
COc1ccc(-c2cnnn2-c2ccc(NC(=O)c3ccc(S(=O)(=O)N4CCCCC4)cc3)cc2)cc1OC,u,0%,13%,12µM*,-22,21µM*
COc1ccc(C(=O)Cn2nnc(-c3ccccc3NC(=O)C3CCCCC3)n2)cc1,u,1%,-21%,u,19,23µM*
Cc1ccccc1OCCC(=O)OCC(=O)NC1CC1,16%,x,x,0%,6,8%
Cc1ccc(C(=O)NC(=S)Nc2ccc(S(=O)(=O)N3CCN(C)CC3)cc2)cc1,-5%,-7%,11µM*,21µM*,-6,16µM*
COCCNC(=O)CCCn1c(SCc2ccccc2Cl)nc2c(sc3ccccc32)c1=O,x,x,x,9.2µM*,x,u
Cc1cc(S(=O)(=O)n2[nH]c(=O)c(CCO)c2C)c(Cl)cc1Cl,-14%,-11%,38%,u,-9,16µM*
COc1ccc(NC(=O)C2CC(=O)n3ncnc3N2)cc1 (stereo unspecified),-6%,-7%,u,-6%,14,-1%
Cc1noc(C)c1NC(=O)N(C)C[C@H]1Oc2c(NC(=O)C3CCCCC3)cccc2C(=O)N([C@H](C)CO)C[C@@H]1C,11%,x,x,1%,25,5%

# Assay outcomes (PubChem BioAssay)
